For some assays here: Measured potencies and affinities stand elsewhere.

One assay can be described thus: rescue of polyQ-huntingtin neuronal dysfunction in worms, whole organism, C. elegans mechanosensory neurons, N-terminal huntingtin (AID 1599). Conditions: touch response, stronger effect = higher value.
`CCCCOc1ccc(C(=O)CCN2CCCCC2)cc1`: the rescue above control turned out to be 14.1.

Regarding `COc1ccc(C(=O)c2ccccc2)c(O)c1`, the rescue above control was determined as 9.82.

Take `CC/C(=C(/CC)c1ccc(O)cc1)c1ccc(O)cc1`: the rescue above control is -4.53.

On to `CCCCOc1cc(C(=O)NCCN(CC)CC)c2ccccc2n1`, for which the rescue above control is -3.49.

In the case of `O=C1C(O)=C(O)C(=O)C(O)=C1O`, the rescue above control is -5.82.

In the case of `CCCCCCCCNC(C)C(O)c1ccc(SC(C)C)cc1` (stereo not given), the rescue above control was 0.

With `CCCCC(CC)CN=C(N)NC(N)=NCCCCCCN=C(N)NC(N)=NCC(CC)CCCC` (stereo not given), the rescue above control worked out at 0.

Another assay is described as follows: inhibitors of mitochondrial cytochrome c release, biochemical, purified mitochondria (AID 1603).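 Also: mouse liver mitochondria challenged with calcium chloride; signal normalized to the plate average as 100%.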 Conditions: stronger effect = lower value.
For `Cc1cc(O)cc(C)c1Cl`, the cytochrome c release ratio worked out at 5.53.

For the compound `CCCCOc1ccc(C(=O)CCN2CCCCC2)cc1`, the cytochrome c release ratio came out at 0.48.

Consider `COc1ccc(C(=O)c2ccccc2)c(O)c1`, for which the cytochrome c release ratio came out at 1.17.

Regarding `CC/C(=C(/CC)c1ccc(O)cc1)c1ccc(O)cc1`, the cytochrome c release ratio worked out at 0.65.

As to `CCCCOc1cc(C(=O)NCCN(CC)CC)c2ccccc2n1`, the cytochrome c release ratio came to 1.15.

Take `CN1CCC(=C2c3ccccc3Sc3ccccc32)CC1`: the cytochrome c release ratio was determined as 1.44.

Turning to `O=C1C(O)=C(O)C(=O)C(O)=C1O`, the cytochrome c release ratio came out at 1.43.

Regarding `CCCCCCCCNC(C)C(O)c1ccc(SC(C)C)cc1` (stereo not given), the cytochrome c release ratio came out at 0.61.

With `CC(C)NNC(=O)c1ccncc1`, the cytochrome c release ratio came to 1.02.

In the case of `Cc1cc2cc3c(C)cc(=O)oc3c(C)c2o1`, the cytochrome c release ratio came out at 1.2.

On to `CCn1cc(C(=O)O)c(=O)c2cc3c(cc21)OCO3`, for which the cytochrome c release ratio was 0.82.

On to `CC1=NN(c2ccccc2)C(=O)C1`, for which the cytochrome c release ratio stood at 0.94.

With `CCCCNc1ccc(C(=O)OCCN(C)C)cc1`, the cytochrome c release ratio stood at 0.87.

For the compound `CCCCC(CC)CN=C(N)NC(N)=NCCCCCCN=C(N)NC(N)=NCC(CC)CCCC` (stereo not given), the cytochrome c release ratio amounted to 26.4.

Another assay in a line: inhibitors of polyQ protein aggregation (AID 1604). Conditions: polyglutamine-induced protein aggregation inhibition assay; stronger effect = higher value; tested at 2.5 µM.
As to `Cc1cc(O)cc(C)c1Cl`, the inhibition of aggregation is 81.6%.

`CCCCOc1ccc(C(=O)CCN2CCCCC2)cc1` returned an inhibition of aggregation of 80.3%.

`COc1ccc(C(=O)c2ccccc2)c(O)c1` had an inhibition of aggregation of 35%.

As for `CC/C(=C(/CC)c1ccc(O)cc1)c1ccc(O)cc1`, the inhibition of aggregation came out at 38.5%.

For `CCCCOc1cc(C(=O)NCCN(CC)CC)c2ccccc2n1`, the inhibition of aggregation is 50%.

Regarding `CN1CCC(=C2c3ccccc3Sc3ccccc32)CC1`, the inhibition of aggregation was 88.8%.

With `O=C1C(O)=C(O)C(=O)C(O)=C1O`, the inhibition of aggregation came to 8.97%.

As to `CCCCCCCCNC(C)C(O)c1ccc(SC(C)C)cc1` (stereo not given), the inhibition of aggregation was 63%.

In turn, `CC(C)NNC(=O)c1ccncc1` displayed an inhibition of aggregation of 71.4%.

`Cc1cc2cc3c(C)cc(=O)oc3c(C)c2o1` had an inhibition of aggregation of 74.1%.

The compound `CCn1cc(C(=O)O)c(=O)c2cc3c(cc21)OCO3` registered an inhibition of aggregation of 74.7%.

Regarding `CC1=NN(c2ccccc2)C(=O)C1`, the inhibition of aggregation stood at 10.2%.

Consider `CCCCNc1ccc(C(=O)OCCN(C)C)cc1`, for which the inhibition of aggregation stood at 21.1%.

`CCCCC(CC)CN=C(N)NC(N)=NCCCCCCN=C(N)NC(N)=NCC(CC)CCCC` (stereo not given): the inhibition of aggregation was determined as 88%.

The values above are taken from PubChem BioAssay.
